The record followed here is PubChem BioAssay (Tox21).

The structures appear in SMILES notation. A number with no mark means an inactive call. Inconclusive results are not listed. Active and inactive are the calls of the source. Unless noted, the call rests on the fitted dose curve; in most records, active means well fitted curve in the direction sought with a large enough effect in the repeat runs; inconclusive means weak or mixed curves; inactive means no such curve, though single readings can be large; an effect the other way counts as inactive or inconclusive.

Assay [1] in a line: qHTS assay to identify small molecule antagonists of the androgen receptor (AR) signaling pathway using the MDA cell line in the presence of 0.5 nM R1881 - cell viability counter screen (AID 1259242). Further: nearly all actives have a fitted effect of over 45% in size. Further: potency means the concentration at half of the fitted maximal effect. Put shortly: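 Live-cell protease fluorescence, CellTiter-Fluor, 30 min at 37C. Cells: MDA-kb2, 3,000/well, preincubated 5 hr. Compounds plus 0.5 nM R1881 final, 16 hr, 37C, 0% CO2.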
On the technique in general: qHTS replaces the single test concentration by a dilution series.

The nature of assay [2]: qHTS assay to identify small molecule HDAC inhibitors (AID 1259364).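 Further: wild-type HCT-116 cells with endogenous class I/II HDAC activity; top concentration of the series differs between compounds; nearly all actives have a fitted effect of over 45% in size.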 The essentials: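 HCT-116 (wild type), 1,500 cells/well, overnight; compound 2 hr 37C 5% CO2; HDAC-Glo I/II reagent 30 min RT; luminescence readout.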
A short description of assay [3]: qHTS assay to identify small molecule agonists of the sonic hedgehog signaling (Shh) pathway - cell viability counter screen (AID 1259366). Further: nearly all actives have a fitted effect of over 50% in size. Further: potency means the concentration at half of the fitted maximal effect. Put shortly: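 NIH/3T3-derived Gli1-Luc reporter cells, 2,000 per well, received compound after 4 h and were treated about 23 h at 37C. Viability measured in the same wells by CellTiter-Fluor fluorescence after 1 h.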
Assay [4] in a line: qHTS assay to identify small molecule antagonists of the sonic hedgehog signaling (Shh) pathway - cell viability counter screen (AID 1259367). Further: nearly all actives have a fitted effect of over 55% in size. Further: potency means the concentration at half of the fitted maximal effect. The essentials: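 CellTiter-Fluor signal in conditioned medium-stimulated 3T3 Gli1-Luc cells, 23 hr compound exposure, 37C.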
Assay [5] in a line: qHTS assay to identify small molecule agonists of the sonic hedgehog signaling (Shh) pathway (AID 1259368; calls by dose curve;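 further: NIH/3T3-derived 3T3Gli1-Luc cells carrying a stable Gli1-driven firefly luciferase reporter; series mostly up to about 92 µM; nearly all actives have a fitted effect of over 15% in size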). The essentials: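 Read-out: firefly luciferase luminescence from a Gli1 response element reporter stably integrated in NIH/3T3-derived 3T3Gli1-Luc cells, measured 30 min at room temperature after reagent addition. Compound exposure lasted 24 hr at 37 C, 5% CO2.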
A short description of assay [6]: qHTS assay to identify small molecule antagonists of the sonic hedgehog signaling (Shh) pathway (AID 1259369; calls by dose curve; further: nearly all actives have a fitted effect of over 45% in size; further: potency means the concentration at half of the fitted maximal effect). Put shortly: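 Luminescence readout: firefly Luc under Gli1 response element in 3T3Gli1-Luc cells (NIH/3T3 clone). Antagonist mode, stimulation by conditioned medium; compound exposure 24hr at 37 C, 5% CO2.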
Assay [7] can be described thus: qHTS assay to identify small molecule agonists of the androgen receptor (AR) signaling pathway in the presence of an antagonist - cell viability counter screen (AID 1259379). Further: nearly all actives have a fitted effect of over 25% in size. Further: potency means the concentration at half of the fitted maximal effect. Put shortly: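 Viability counter screen: CellTiter-Fluor fluorescence, measured in the same wells as the luciferase read-out. MDA-kb2 cells, 3,000/well, with nilutamide at 3.0uM final and compounds at 15 concentrations, 16 hr at 37C, 0% CO2.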

Assay [8] is described as follows: qHTS assay to identify small molecule agonists of the estrogen receptor beta (ER-beta) signaling pathway - cell viability counter screen (AID 1259380). Further: nearly all actives have a fitted effect of over 30% in size. Further: potency means the concentration at half of the fitted maximal effect. Put shortly:
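Luminescence read-out (CellTiter-Glo, 30 min, room temp) taken in the same wells as the beta-lactamase reporter assay; ER-beta-UAS-bla HEK293T cells exposed to DMSO-dissolved compounds for 16 hr at 37C in 2% charcoal-stripped FBS medium.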

The nature of assay [9]: qHTS assay to identify small molecule antagonists of the estrogen receptor beta (ER-beta) signaling pathway - cell viability counter screen (AID 1259382). Further: nearly all actives have a fitted effect of over 55% in size. Further: potency means the concentration at half of the fitted maximal effect. The essentials:
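Luminescent ATP read-out (CellTiter-Glo, 30 min, RT) taken in the same wells as the bla reporter assay. HEK293T ER-beta-UAS-bla cells in 2% charcoal-stripped FBS were exposed to compounds with 1nM E2 for 16 hr at 37C.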

The target of assay [10] is Estrogen receptor (Homo sapiens) (UniProt P03372). The assay can be described thus: qHTS assay to identify small molecule agonists of the estrogen receptor alpha (ER-alpha) signaling pathway in the presence of an antagonist (AID 1259383; calls by dose curve; further: top concentration of the series differs between compounds; nearly all actives have a fitted effect of over 15% in size). The essentials:
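Luciferase luminescence (ONE-Glo, 30min at room temperature) measured in VM7Luc4E2 cells after 22hr compound exposure at 15 concentrations, with 10.0nM ICI-182,780 final present; cells express endogenous ER-alpha and carry four EREs upstream of luciferase.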

A short description of assay [11]: qHTS assay to identify small molecule agonists or antagonists of the thyroid stimulating hormone receptor (TSHR) signaling pathway - wild type cell line counter screen (AID 1259384; calls by dose curve). Put shortly:
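Counter screen in untransfected Hek293: compounds (15-point titration, triplicate) plus phosphodiesterase inhibitor Ro20-1724 added after 18 h plating; 30 min RT. Intracellular cAMP via competitive d2/cryptate immunoassay, 1 h incubation.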

Assay [12] can be described thus: qHTS assay to identify small molecule agonists of the estrogen receptor alpha (ER-alpha) signaling pathway in the presence of an antagonist - cell viability counter screen (AID 1259386).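 Further: cells exposed to compounds for 22 h at 37 °C before the viability read; nearly all actives have a fitted effect of over 30% in size.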 Further: potency means the concentration at half of the fitted maximal effect. The essentials:
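Read-out: CellTiter-Fluor fluorescence after 1hr reagent incubation, measured in the same wells as the luciferase readout. VM7Luc4E2 cells were exposed to 15 compound concentrations with 10.0nM ICI-182,780 for 22hr at 37C.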

Assay [13] is described as follows: qHTS assay to identify small molecule HDAC inhibitors - cell viability counter screen (AID 1259365). Further: series mostly up to about 92 µM; nearly all actives have a fitted effect of over 50% in size. The essentials:
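Wild-type HCT-116 cells, 1,500/well, cultured overnight, then compound-treated 2 h at 37 C. Viability measured as ATP luminescence with CellTiter-Glo after 30 min at room temperature.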

Assay [14] concerns the target Estrogen receptor beta (Homo sapiens) (UniProt Q92731). The assay can be described thus: qHTS assay to identify small molecule agonists of the estrogen receptor beta (ER-beta) signaling pathway (AID 1259377; active means well fitted activation curve with a large enough effect in the signal ratio in the repeat runs, not every such curve was filed as active; the % refers to the signal ratio). The essentials: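 ER-beta-UAS-bla HEK293T cells in medium with 2% charcoal-stripped FBS were exposed to compounds for 16 h at 37C. Beta-lactamase reporter activity was read as fluorescence after 2 h with LiveBLAzer B/G FRET substrate at room temperature.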

Assay [15] shares this target. As to the kind of experiment: qHTS assay to identify small molecule antagonists of the estrogen receptor beta (ER-beta) signaling pathway (AID 1259378; active means well fitted inhibition curve with a large enough effect in the signal ratio in the repeat runs, not every such curve was filed as active; the % refers to the signal ratio). The essentials:
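Antagonist mode: compounds added to beta-lactamase reporter HEK293T ER-beta-UAS cells stimulated with E2 (1nM final), 16 hr at 37C. LiveBLAzer B/G FRET substrate, 2 hours room temperature, fluorescence read-out.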

The target of assay [16] is Thyrotropin receptor (Homo sapiens) (UniProt P16473). The assay can be described thus: qHTS assay to identify small molecule antagonists of the thyroid stimulating hormone receptor (TSHR) signaling pathway (AID 1259385; calls by dose curve; further: nearly all actives have a fitted effect of over 20% in size). Put shortly:
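Antagonist mode: compound-treated TSHR-expressing HEK293 cells were stimulated with 1.5 ng/mL TSH (final) in presence of Ro20-1724 for 30 min at RT. HTRF cAMP detection after 1 h; each compound tested at 15 concentrations, triplicate.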

Assay [17] can be described thus: qHTS assay to identify small molecule phospholipidosis (PLD) inducers (AID 1259344; active means well fitted curve in the direction sought with a large enough effect; an effect the other way counts as inactive or inconclusive). Put shortly: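 Accumulated phospholipid, stained red by LipidTOX during 24 h compound treatment of HepG2 cells at 37 C, is quantified from images as pit number and intensity, normalised per cell using Hoechst-stained nuclei.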
Assay [18] concerns the target Estrogen receptor (Homo sapiens) (UniProt P03372). The assay can be described thus: qHTS assay to identify small molecule antagonists of the estrogen receptor alpha (ER-alpha) signaling pathway using the BG1 cell line in the presence of 0.1 nM 17-beta-estradiol (AID 1259244). Further: nearly all actives have a fitted effect of over 50% in size. The essentials: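 Luminescence after ONE-Glo (30 min, room temperature) measured ERE-luciferase activity in VM7Luc4E2 cells treated 22 h with compound and 0.1 nM final 17beta-estradiol as stimulator.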
On the % scale 0 is the no-effect control and ±100 the full control effect.

Chain of Thyrotropin receptor (Homo sapiens) (P16473 whole entry, looked up): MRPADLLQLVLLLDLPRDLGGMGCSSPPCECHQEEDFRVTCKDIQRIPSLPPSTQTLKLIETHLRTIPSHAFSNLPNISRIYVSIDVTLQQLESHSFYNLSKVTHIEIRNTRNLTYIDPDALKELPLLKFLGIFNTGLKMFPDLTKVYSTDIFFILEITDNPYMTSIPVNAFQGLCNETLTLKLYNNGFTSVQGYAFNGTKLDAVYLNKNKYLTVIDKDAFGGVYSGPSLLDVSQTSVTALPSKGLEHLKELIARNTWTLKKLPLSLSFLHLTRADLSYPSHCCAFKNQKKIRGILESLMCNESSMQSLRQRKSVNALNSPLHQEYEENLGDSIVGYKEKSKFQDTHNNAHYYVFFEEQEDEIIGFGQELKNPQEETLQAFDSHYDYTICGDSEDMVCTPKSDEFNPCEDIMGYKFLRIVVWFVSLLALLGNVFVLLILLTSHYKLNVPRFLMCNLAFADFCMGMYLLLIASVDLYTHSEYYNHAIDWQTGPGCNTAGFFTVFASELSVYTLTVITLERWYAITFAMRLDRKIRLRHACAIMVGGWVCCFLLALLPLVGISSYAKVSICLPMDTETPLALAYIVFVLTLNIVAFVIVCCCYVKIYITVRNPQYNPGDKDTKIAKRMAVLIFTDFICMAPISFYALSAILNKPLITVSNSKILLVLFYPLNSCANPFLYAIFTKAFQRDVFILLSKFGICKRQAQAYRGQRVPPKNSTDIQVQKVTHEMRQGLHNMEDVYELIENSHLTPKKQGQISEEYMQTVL
Chain of Estrogen receptor (Homo sapiens) (P03372 whole entry, looked up): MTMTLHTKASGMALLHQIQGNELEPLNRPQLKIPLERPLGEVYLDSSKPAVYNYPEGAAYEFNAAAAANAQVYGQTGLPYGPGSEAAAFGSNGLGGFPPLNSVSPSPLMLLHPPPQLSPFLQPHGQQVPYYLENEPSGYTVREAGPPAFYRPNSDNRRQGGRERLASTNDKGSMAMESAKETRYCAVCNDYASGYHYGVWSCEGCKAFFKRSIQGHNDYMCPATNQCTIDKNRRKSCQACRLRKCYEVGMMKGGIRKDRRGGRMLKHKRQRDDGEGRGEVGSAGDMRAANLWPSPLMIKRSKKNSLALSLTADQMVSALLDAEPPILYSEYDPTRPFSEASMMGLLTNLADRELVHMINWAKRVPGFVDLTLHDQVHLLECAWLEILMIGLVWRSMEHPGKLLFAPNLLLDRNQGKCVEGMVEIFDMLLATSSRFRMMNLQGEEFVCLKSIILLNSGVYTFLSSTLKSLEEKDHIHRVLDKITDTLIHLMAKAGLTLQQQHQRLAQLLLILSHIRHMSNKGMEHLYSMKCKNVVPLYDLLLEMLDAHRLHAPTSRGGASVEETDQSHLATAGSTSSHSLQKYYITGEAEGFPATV
Chain of Estrogen receptor beta (Homo sapiens) (Q92731 whole entry, looked up): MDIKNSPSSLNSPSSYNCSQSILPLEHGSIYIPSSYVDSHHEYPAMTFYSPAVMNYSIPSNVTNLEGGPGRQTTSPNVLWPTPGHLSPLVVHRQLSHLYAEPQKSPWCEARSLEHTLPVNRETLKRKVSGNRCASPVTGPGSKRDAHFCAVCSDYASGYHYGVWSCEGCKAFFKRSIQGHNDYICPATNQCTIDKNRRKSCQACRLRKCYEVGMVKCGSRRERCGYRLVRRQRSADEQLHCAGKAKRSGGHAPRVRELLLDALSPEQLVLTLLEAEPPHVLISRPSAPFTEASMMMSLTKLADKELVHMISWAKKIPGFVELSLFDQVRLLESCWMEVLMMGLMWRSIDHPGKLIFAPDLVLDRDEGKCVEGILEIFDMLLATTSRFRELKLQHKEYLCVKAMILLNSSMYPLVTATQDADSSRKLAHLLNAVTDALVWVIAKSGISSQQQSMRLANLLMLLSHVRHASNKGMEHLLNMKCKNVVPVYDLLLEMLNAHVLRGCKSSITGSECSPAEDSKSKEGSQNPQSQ

With `COc1ccc(OC(F)(F)F)cc1CN[C@H]1CCCN[C@H]1c1ccccc1`, the Potency was 48.6 µM (active) in [1]; 48.6 µM (active) in assay [3]; 61.1 µM (active) in [4]; 10.9 µM (active) in assay [6]; 48.6 µM (active) in assay [7]; 34.4 µM (active) in assay [8]. The Potency in assay [9] was 30.6 µM (active). Also, the Potency entry in [2], in [10], in [11] and in assay [12] was “inactive” throughout. For the same compound, the outcome in assay [5] was inactive.
Consider `OC[C@H]1O[C@H](O[C@]2(CCl)O[C@H](CCl)[C@@H](O)[C@@H]2O)[C@H](O)[C@@H](O)[C@H]1Cl`, for which the Potency result in assay [1], in assay [2], in assay [13], in assay [3], in [4] and in [6] was “inactive” each time. The Potency entry in assay [14], in assay [15], in assay [7], in assay [8], in [9] and in assay [11] was “inactive” each time. Besides, the Potency result in assay [16] and in assay [12] was “inactive” in each case. In assay [5], the call was inactive.
With `Oc1ccccc1`, the Potency entry in assay [1], in [2], in [3], in assay [4], in assay [6] and in assay [7] was “inactive” in each case. Also, the Potency entry in [8], in assay [9], in assay [11], in [16] and in assay [12] was “inactive” in each case. Besides, in assay [17], the PLD induction is 0.811% [at 7.66 µM]. Moreover, in assay [5], the result was inactive.
Consider `CN1CCC[C@H]1c1cccnc1`, for which the Potency entry in assay [1], in assay [2], in [3], in assay [4], in [6] and in assay [7] was “inactive” in each case. For the same compound, the Potency result in assay [8], in [9] and in assay [12] was “inactive” in each case. For the same compound, the compound was classed as inactive in [5].
As for `CCN(Cc1c(F)cccc1Cl)c1c([N+](=O)[O-])cc(C(F)(F)F)cc1[N+](=O)[O-]`, the Potency entry in assay [1], in assay [2], in assay [13], in [3], in assay [4] and in assay [6] was “inactive” in each case. In addition, the Potency entry in assay [7], in [10] and in assay [12] was “inactive” each time. Besides, the compound was classed as inactive in [5]. The Potency in assay [8] was 30.6 µM (active); in [9], 43.3 µM (active).
Consider `Cc1cc(C)nc(NS(=O)(=O)c2ccc(N)cc2)n1`, for which the Potency entry in assay [1], in assay [17], in [2], in assay [3], in assay [4] and in [6] was “inactive” in each case. Also, the Potency entry in [7], in [8], in assay [9], in assay [11], in [16] and in assay [12] was “inactive” in each case. Moreover, the result in assay [5] was inactive.
`Nc1ccc([N+](=O)[O-])cc1O`: the Potency result in assay [18], in assay [17], in [13] and in [9] was “inactive” in each case. Moreover, the Potency in assay [3] was 30.6 µM (active); in [4], 24.3 µM (active); in [7], 30.6 µM (active); in assay [12] it was 27.3 µM (active). Also, the compound was classed as inactive in assay [5].
As for `O=C1c2c(O)cccc2Cc2cccc(O)c21`, the Potency result in assay [1], in assay [17], in assay [2], in [3], in assay [4] and in assay [6] was “inactive” each time. The Potency entry in [7], in assay [8], in assay [9], in [11], in [16] and in assay [12] was “inactive” in each case. Besides, the compound was classed as inactive in [5].
